# Experimental data: the supplement of paper PMC11732987, “Enantioselective OTUD7B fragment discovery through chemoproteomics screening and high-throughput optimisation” (Communications Chemistry, 2025)
# Unmarked numbers belong to inactive results.
# Key:
# Assay in all cases: log2 ratio of Biotin-Ahx-Ub-VS probe labelling (fragment/DMSO); higher = less target engagement (more negative = stronger competition), active = hit call of the paper (q ≤ 0.05, log2 ratio ≤ -1)
# Conditions in all cases: compound concentration: 200 uM; treatment time: 3 h
# ALG13 = biological target: T1, ALG13 (UniProt Q9NP73)
# T1 sequence (whole entry): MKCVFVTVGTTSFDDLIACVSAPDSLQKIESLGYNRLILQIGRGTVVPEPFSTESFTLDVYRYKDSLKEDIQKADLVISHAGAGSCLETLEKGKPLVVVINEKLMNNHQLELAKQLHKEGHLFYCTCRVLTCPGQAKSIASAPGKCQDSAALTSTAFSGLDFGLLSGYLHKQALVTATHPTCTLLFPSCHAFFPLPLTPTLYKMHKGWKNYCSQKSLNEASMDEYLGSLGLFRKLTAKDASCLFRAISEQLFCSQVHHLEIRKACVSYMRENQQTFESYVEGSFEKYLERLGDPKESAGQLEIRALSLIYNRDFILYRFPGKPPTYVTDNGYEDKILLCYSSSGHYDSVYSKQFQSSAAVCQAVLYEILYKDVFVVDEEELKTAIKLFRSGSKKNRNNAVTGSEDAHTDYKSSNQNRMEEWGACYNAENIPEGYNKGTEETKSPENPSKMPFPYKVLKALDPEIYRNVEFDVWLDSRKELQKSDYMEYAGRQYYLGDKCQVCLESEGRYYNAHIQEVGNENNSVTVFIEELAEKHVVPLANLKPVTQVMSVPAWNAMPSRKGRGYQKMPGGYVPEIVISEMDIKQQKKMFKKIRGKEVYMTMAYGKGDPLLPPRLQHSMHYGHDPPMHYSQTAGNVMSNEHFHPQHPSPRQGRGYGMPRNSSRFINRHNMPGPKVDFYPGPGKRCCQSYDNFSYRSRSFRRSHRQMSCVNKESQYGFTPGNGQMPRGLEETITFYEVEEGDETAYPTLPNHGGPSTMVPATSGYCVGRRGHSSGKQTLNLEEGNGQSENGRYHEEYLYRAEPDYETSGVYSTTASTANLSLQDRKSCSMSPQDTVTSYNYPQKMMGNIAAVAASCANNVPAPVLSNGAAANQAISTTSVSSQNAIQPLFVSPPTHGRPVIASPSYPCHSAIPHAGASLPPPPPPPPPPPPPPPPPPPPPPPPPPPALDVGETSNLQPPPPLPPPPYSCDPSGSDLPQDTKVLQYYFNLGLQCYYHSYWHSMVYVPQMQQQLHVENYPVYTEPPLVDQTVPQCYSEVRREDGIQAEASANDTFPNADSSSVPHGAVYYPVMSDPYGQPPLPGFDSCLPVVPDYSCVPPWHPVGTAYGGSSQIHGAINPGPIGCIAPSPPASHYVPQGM
# In short: (§1)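 HEK293T lysate (495 µg per sample, in Tris/CHAPS/IGEPAL buffer with protease inhibitors) was exposed in triplicate for 3 h to fragment at 200 µM or to vehicle, then to Biotin-Ahx-Ub-VS at 0.5 µM final for 1 h. Labelled DUBs were enriched on NeutrAvidin, digested with LysC and trypsin, and analysed by diaPASEF LC-MS/MS. Spectronaut label-free quantities were normalised to the global median, and values are average log2 ratios of fragment over vehicle from an unpaired t-test. Only proteins with ≥2 unique peptides were used.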
# ATXN3 = ATXN3 (UniProt P54252)
# In short: as §1
# BAP1 = biological target: T2, BAP1 (UniProt Q92560)
# T2 sequence (whole entry): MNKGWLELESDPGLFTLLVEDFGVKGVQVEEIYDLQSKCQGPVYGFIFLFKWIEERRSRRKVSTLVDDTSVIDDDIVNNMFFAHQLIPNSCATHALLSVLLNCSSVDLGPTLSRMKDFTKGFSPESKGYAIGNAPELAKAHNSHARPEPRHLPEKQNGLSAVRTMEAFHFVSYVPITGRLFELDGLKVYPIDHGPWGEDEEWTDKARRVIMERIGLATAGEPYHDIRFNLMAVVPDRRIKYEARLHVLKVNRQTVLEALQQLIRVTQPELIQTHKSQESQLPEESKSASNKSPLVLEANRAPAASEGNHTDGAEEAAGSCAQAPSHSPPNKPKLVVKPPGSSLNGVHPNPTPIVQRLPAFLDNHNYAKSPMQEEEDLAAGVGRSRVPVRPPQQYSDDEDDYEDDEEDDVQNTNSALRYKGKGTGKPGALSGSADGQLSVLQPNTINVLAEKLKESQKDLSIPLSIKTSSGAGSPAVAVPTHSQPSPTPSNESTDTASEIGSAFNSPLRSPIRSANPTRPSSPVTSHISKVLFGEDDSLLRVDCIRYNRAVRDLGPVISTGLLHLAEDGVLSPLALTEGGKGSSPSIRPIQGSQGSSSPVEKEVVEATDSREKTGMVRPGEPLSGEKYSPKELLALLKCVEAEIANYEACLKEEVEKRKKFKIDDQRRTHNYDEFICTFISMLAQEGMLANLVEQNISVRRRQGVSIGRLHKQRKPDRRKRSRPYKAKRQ
# In short: as §1
# EIF3F = EIF3F (UniProt O00303)
# In short: as §1
# EIF3H = EIF3H (UniProt O15372)
# In short: as §1
# FAM105A = biological target: T3, FAM105A (UniProt Q9NUU6)
# T3 sequence (whole entry): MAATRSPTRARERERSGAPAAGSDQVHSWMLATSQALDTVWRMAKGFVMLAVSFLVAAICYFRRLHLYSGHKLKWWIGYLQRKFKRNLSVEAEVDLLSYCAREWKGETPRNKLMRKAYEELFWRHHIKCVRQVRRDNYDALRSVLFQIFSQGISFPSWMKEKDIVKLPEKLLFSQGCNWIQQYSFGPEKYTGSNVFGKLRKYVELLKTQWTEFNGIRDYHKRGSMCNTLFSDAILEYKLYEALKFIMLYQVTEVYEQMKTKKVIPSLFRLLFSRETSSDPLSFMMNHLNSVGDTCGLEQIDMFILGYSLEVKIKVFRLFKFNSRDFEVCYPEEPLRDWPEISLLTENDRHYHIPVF
# In short: as §1
# OTUB1 = OTUB1 (UniProt Q96FW1)
# In short: as §1
# OTUD4 = biological target: T4, OTUD4 (UniProt Q01804)
# T4 sequence (whole entry): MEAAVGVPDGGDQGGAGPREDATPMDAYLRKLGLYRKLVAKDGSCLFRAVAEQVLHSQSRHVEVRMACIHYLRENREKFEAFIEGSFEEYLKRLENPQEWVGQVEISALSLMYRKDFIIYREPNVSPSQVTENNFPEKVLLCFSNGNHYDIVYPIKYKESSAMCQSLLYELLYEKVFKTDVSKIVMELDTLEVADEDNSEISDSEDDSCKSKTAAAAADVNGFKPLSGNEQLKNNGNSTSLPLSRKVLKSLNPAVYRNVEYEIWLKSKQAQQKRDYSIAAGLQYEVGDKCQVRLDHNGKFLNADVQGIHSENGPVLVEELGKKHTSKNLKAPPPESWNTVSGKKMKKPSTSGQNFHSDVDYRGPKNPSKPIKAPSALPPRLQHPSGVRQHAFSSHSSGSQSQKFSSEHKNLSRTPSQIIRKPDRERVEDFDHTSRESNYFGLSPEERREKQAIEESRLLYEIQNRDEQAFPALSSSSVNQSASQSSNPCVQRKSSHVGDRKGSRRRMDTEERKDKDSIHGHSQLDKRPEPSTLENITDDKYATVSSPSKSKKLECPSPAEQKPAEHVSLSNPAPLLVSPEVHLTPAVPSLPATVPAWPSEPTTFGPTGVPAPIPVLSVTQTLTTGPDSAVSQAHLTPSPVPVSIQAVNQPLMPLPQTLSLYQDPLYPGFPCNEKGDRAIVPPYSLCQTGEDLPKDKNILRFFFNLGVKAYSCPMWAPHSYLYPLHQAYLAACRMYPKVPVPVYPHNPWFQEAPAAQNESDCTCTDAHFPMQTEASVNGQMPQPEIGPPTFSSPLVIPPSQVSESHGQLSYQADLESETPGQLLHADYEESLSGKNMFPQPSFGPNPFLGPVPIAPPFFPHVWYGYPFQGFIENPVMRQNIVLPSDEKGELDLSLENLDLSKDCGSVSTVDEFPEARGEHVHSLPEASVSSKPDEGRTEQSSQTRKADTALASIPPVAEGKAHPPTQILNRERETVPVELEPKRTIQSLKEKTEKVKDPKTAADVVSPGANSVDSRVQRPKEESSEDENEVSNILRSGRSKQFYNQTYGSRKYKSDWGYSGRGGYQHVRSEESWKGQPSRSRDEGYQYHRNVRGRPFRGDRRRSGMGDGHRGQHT
# In short: as §1
# OTUD5 = biological target: T5, OTUD5 (UniProt Q96G74)
# T5 sequence (whole entry): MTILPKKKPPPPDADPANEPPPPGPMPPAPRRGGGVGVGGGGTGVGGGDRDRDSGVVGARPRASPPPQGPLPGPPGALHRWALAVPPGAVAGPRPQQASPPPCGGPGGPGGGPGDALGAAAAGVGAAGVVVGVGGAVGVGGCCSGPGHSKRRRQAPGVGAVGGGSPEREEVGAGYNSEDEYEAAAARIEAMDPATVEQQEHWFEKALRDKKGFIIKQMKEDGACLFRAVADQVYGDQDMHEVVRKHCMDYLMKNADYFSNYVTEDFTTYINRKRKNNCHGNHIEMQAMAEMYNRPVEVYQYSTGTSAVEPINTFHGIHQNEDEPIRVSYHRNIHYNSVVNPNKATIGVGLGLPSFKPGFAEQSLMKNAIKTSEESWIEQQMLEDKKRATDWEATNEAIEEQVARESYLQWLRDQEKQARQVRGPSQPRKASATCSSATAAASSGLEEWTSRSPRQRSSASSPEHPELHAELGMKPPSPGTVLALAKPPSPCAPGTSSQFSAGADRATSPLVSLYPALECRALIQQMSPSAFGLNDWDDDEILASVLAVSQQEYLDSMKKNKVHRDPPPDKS
# In short: as §1
# ATXN3, sequence (P54252 whole entry): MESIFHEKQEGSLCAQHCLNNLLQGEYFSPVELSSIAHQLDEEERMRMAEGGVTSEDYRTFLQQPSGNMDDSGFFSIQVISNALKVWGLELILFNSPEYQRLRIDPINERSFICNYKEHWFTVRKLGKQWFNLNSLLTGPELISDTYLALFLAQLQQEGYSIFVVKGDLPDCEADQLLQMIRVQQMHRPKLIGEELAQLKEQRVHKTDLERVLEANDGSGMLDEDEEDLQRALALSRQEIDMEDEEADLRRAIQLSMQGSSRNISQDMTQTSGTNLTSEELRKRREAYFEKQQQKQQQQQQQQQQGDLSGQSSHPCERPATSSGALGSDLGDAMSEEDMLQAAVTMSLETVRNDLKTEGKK
# EIF3F, sequence (O00303 whole entry): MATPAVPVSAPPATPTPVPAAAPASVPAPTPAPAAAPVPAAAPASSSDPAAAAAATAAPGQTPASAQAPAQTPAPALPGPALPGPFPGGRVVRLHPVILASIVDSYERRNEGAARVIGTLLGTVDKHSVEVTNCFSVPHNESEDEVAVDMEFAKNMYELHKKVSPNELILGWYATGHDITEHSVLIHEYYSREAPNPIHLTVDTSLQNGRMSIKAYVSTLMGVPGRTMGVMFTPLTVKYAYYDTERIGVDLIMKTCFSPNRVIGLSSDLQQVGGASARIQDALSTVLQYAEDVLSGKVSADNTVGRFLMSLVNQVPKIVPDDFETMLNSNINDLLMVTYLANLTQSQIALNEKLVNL
# EIF3H, sequence (O15372 whole entry): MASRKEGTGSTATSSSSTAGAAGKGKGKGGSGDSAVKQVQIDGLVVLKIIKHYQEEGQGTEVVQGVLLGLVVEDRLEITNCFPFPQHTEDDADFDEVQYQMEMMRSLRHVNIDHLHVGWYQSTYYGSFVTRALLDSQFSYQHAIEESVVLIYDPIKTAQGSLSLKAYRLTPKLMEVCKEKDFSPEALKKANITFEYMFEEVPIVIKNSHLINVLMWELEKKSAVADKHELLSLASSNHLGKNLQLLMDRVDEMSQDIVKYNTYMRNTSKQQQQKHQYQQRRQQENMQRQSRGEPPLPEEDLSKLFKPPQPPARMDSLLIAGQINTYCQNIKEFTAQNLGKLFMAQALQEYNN
# OTUB1, sequence (Q96FW1 whole entry): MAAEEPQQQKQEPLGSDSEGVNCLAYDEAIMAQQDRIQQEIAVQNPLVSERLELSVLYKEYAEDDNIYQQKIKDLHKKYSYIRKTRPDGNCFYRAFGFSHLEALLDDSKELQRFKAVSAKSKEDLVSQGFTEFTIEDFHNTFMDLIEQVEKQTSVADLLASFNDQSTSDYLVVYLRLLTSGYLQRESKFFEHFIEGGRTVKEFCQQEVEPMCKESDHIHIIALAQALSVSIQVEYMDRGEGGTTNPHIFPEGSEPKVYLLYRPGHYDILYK
smiles,measurement,setting,value
Cc1c(NC(=O)CCl)c(=O)n(-c2ccccc2)n1C,log2 ratio of Biotin-Ahx-Ub-VS probe labelling,ALG13,0.0604
same,log2 ratio of Biotin-Ahx-Ub-VS probe labelling,ATXN3,-0.0623
same,log2 ratio of Biotin-Ahx-Ub-VS probe labelling,BAP1,-1.12 (active)
same,log2 ratio of Biotin-Ahx-Ub-VS probe labelling,EIF3F,-0.188
same,log2 ratio of Biotin-Ahx-Ub-VS probe labelling,EIF3H,0.333
same,log2 ratio of Biotin-Ahx-Ub-VS probe labelling,FAM105A,-0.533
same,log2 ratio of Biotin-Ahx-Ub-VS probe labelling,OTUB1,-0.0746
same,log2 ratio of Biotin-Ahx-Ub-VS probe labelling,OTUD4,0.11
same,log2 ratio of Biotin-Ahx-Ub-VS probe labelling,OTUD5,-0.0203
